This is an account of results in PubChem BioAssay (NCATS).

Several values for one entry are separate records, joined by “and”; a condition that tells them apart may be missing. Equal entries are not always repeated. Unmarked numbers belong to inactive results. Records with an inconclusive call do not appear. Activity calls are given as the source filed them. Calls come from the whole dose curve; as a rule, active = well fitted curve in the direction sought with a large enough effect; inconclusive = small, poorly fitted or top-dose-only effect, or another doubt; inactive = no such curve, though single readings can be large; an effect the other way counts as inactive or inconclusive.

The subject of experiment [1] is Zika virus NS2B-NS3 protease (linked construct). Description: Primary screen NINDS Rhodamine qHTS for Zika virus inhibitors (AID 1347160). Note: nearly all actives have a fitted effect of over 55% in size. A digest of the protocol:
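Rhodamine110-peptide cleavage (1.5 µM substrate) by 25 nM linked NS2B-NS3 enzyme at pH 8.0 (Tris, Tween 20), after 15 min RT preincubation with compounds; 15-min fluorescence change normalized to controls and Hill-fitted.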
For orientation: Quantitative high-throughput screening tests each substance at several concentrations.

Experiment [2] addresses Calcium and integrin-binding protein 1 (Homo sapiens) (UniProt Q99828). Description: Primary qHTS for Identification of Calcium Integrin Binding Protein 1 (CIB1) Competitor (AID 1508620).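 Note: GST tagged CIB1 binding a fluorescein labelled alphaIIb integrin peptide tracer; top concentration of the series differs between compounds.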 A digest of the protocol: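 Fluorescence polarization competition: CIB1-GST (1 uM final) preincubated with compound 15 min at room temperature, then FITC-labeled alphaIIb peptide (100 nM final) added for another 15 min. Polarization read at Ex 480/Em 540.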

A short description of experiment [3]: Primary qHTS for inhibitors of nuclear receptor binding SET domain protein 2 (NSD2) in an isogenic RCH-ACV NSD2 p.E1099K mutant (9B) (AID 1645876). Note: potency is the fitted concentration of half-maximal effect; nearly all actives have a fitted effect of over 70% in size.
Experiment [4] in a line: Primary qHTS for inhibitors of nuclear receptor binding SET domain protein 2 (NSD2) in an RCH-ACV wild type WT cells (2C) (AID 1645877). Note: potency is the fitted concentration of half-maximal effect; nearly all actives have a fitted effect of over 70% in size.
For experiment [5], the target named is Glutathione peroxidase 1 (Homo sapiens) (UniProt P07203). Description: Primary qHTS Assay for Inhibitors of Recombinant Selenoprotein Glutathione Peroxidase 1 (GPX1) (AID 1845191). Note: nearly all actives have a fitted effect of over 65% in size. A digest of the protocol:
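GPX1 10 nM, GR 100 nM, GSH 1 mM, NADPH 0.5 mM, CHP 0.5 mM (final). 30-min cpd preincubation, RT. Ex340/Em450 read t=0, t=15 min.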

The target in experiment [6] is Luciferin 4-monooxygenase (Photinus pyralis) (UniProt P08659). Briefly: Primary firefly luciferase (FLuc) qHTS assay for identification of artifact compounds. (AID 1845220). Note: nearly all actives have a fitted effect of over 60% in size. In a few lines: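 In this counter-screen for luciferase artifacts, test compounds met substrate (10 uM each luciferin and ATP) before 10 nM enzyme started the reaction. Light output was measured 5 min later.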

The nature of experiment [7]: Primary fluorescence-based thiol-reactive (MSTI) qHTS assay for identification of artifact compounds. (AID 1845221).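 Note: thiol-reactive compounds lower the probe fluorescence signal; nearly all actives have a fitted effect of over 65% in size.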 In a few lines: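 qHTS titration of compound; 4 uM MSTI, PBS pH 7.4, 2% DMSO; 1 h RT, dark; fluorescence 525/598 nm; normalized to Acetyl-MSTI and MSTI; 4-parameter Hill fit.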
The test system of experiment [8] is Nanoluciferase (engineered Oplophorus gracilirostris luciferase). Description: Primary Nanoluciferase (NLuc) qHTS assay for identification of artifact compounds. (AID 1845222).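 Note: NLuc secreted into diluted conditioned medium of S16 cells.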 In a few lines: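 Using secreted nanoluciferase in S16 culture medium (0.22 um filtered, 1:55 dilution), compounds were preincubated 15 min at RT. Signal was generated with Nano-Glo reagent (1:100) over 5 min.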

For a further experiment, the system named is C33A. Briefly: Primary qHTS to identify gynecologic anti-cancer compounds using libraries of approved drugs and bioactive compounds (AID 1345084). Note: nearly all actives have a fitted effect of over 55% in size. The conditions noted are these: Gynecologic cancer cell panel viability, ATPlite luminescence, 48 h; series mostly up to 57.5 µM. A digest of the protocol: (§1)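 Cells, 1,000 per well, were allowed to settle for 16 h at 37 C before compound addition. Five concentrations were tested for 48 h, and viability was read by ATPlite luminescence after 15 min at room temperature.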

For a further experiment, the system named is CAOV3. The experiment is described as above. The following applies: Gynecologic cancer cell panel viability, ATPlite luminescence, 48 h; series mostly up to 57.5 µM. A digest of the protocol:
as §1
On the technique in general: In ATP-based viability assays light output follows the ATP content of the culture.

Another experiment has as its system CASKI. The experiment is described as above. The following applies: Gynecologic cancer cell panel viability, ATPlite luminescence, 48 h; series mostly up to 57.5 µM. In a few lines:
as §1

In a further experiment the test system is Es-2. The experiment is described as above. The following applies: Gynecologic cancer cell panel viability, ATPlite luminescence, 48 h; series mostly up to 57.5 µM. A digest of the protocol: as §1
The next experiment has as its system HeLa. The description is as above. The conditions noted are these: Gynecologic cancer cell panel viability, ATPlite luminescence, 48 h; series mostly up to 57.5 µM. A digest of the protocol:
as §1

Another experiment relates to Hek293T. The experiment is described as above. The conditions noted are these: Gynecologic cancer cell panel viability, ATPlite luminescence, 48 h, control line for the selectivity index; series mostly up to 57.5 µM. A digest of the protocol: as §1
Another experiment relates to JEG-3. Described as above. The conditions noted are these: Gynecologic cancer cell panel viability, ATPlite luminescence, 48 h; series mostly up to 57.5 µM. In a few lines:
as §1

A further experiment deals with OV90. The experiment is described as above. The following applies: Gynecologic cancer cell panel viability, ATPlite luminescence, 48 h; series mostly up to 57.5 µM. A digest of the protocol:
as §1

The test system of the next experiment is Tov-21-G. The experiment is described as above. The following applies: Gynecologic cancer cell panel viability, ATPlite luminescence, 48 h; series mostly up to 57.5 µM. In a few lines:
as §1

The subject of the next experiment is Tov112D. The description is as above. The following applies: Gynecologic cancer cell panel viability, ATPlite luminescence, 48 h; series mostly up to 57.5 µM. In a few lines: as §1
In experiment [9] the target is Phospholipid hydroperoxide glutathione peroxidase GPX4 (Homo sapiens) (UniProt P36969). Description: Primary qHTS Assay for Inhibitors of Recombinant Selenoprotein Glutathione Peroxidase 4 (GPX4) (AID 1845192). Note: nearly all actives have a fitted effect of over 65% in size. The following applies: outcome: dose series up to 50 µM unless noted. In a few lines: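 qHTS, GR-coupled: GPX4 200 nM + cpd 30 min RT → GSH 1 mM, NADPH 0.5 mM, GR 100 nM → CHP 0.5 mM start; fluor 340/450 at t0 and t15 min; no-enzyme wells as control.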
Sequence of Phospholipid hydroperoxide glutathione peroxidase GPX4 (Homo sapiens) (P36969 whole entry, looked up): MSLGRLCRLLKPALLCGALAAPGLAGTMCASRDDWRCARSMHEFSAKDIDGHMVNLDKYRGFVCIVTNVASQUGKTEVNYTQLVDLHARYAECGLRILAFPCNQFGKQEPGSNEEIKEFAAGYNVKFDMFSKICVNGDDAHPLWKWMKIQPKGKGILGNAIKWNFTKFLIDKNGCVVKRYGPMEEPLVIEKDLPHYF

The nature of experiment [10]: Primary redox qHTS assay for identification of artifact compounds. (AID 1845223). In a few lines: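 Redox-cycling detection via DTT (250 uM final) oxidation coupled to Amplex Red (25 uM)/HRP (250 mU/mL) in HBSS. 15 min preincubation plus 30 min after DTT, room temperature. Ex/Em 525/598 nm; 4-parameter Hill fit against DMSO and 10 uM DA3003.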

Sequence of Glutathione peroxidase 1 (Homo sapiens) (P07203 whole entry, looked up): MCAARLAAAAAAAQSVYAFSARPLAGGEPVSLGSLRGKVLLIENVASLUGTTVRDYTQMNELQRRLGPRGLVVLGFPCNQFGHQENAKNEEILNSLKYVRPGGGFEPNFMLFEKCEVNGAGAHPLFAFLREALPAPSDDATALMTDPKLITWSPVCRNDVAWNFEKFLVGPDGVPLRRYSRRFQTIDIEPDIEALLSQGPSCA
Sequence of Calcium and integrin-binding protein 1 (Homo sapiens) (Q99828 whole entry, looked up): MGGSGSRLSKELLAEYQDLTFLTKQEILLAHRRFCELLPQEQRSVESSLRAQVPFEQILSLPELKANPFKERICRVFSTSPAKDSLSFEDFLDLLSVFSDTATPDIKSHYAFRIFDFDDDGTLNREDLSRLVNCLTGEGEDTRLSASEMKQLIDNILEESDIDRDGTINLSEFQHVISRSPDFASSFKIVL

`C=C1/C(=C/C=C2\CCC[C@]3(C)[C@@H]([C@H](C)/C=C/C(=O)C4CC4)CC[C@@H]23)C[C@@H](O)C[C@@H]1O`: the Potency entry (in experiment [1]; in [5]; in [6]; in [7]; in [8]; with C33A) was “inactive” throughout. Further, the Potency result in the experiment on CAOV3, with CASKI, with Es-2, with HeLa, in the experiment on Hek293T and in the experiment on JEG-3 was “inactive” throughout. Further, the Potency entry with OV90, in the experiment with Tov-21-G and with Tov112D was “inactive” throughout. In experiment [2], the result was inactive. Moreover, the Potency in experiment [3] is 16.3 µM (active); in experiment [4], 23 µM (active).

Turning to `C=C1CC[C@@H]2[C@](C)(CO)[C@H](O)CC[C@@]2(C)[C@@H]1C/C=C1/C(=O)OC[C@@H]1O`, the Potency entry in experiment [1], in experiment [9], in [6], in experiment [7], in [8] and in [10] was “inactive” throughout. For the same compound, the Potency entry with CAOV3, with Es-2, with HeLa, with JEG-3 and in the experiment on OV90 was “inactive” in each case. Besides, the outcome in experiment [2] was inactive.

On to `CNC(=O)c1cccc2cc(Oc3ccnc4cc(OCC5(N)CC5)c(OC)cc34)ccc12`, for which the Potency result (in [1]; in experiment [9]; in [6]; in [7]; in experiment [8]; in the experiment with C33A) was “inactive” each time. Further, the Potency result in the experiment on CAOV3, in the experiment with CASKI, in the experiment with Es-2, in the experiment with HeLa, with Hek293T and with JEG-3 was “inactive” each time. Also, the Potency result in the experiment on Tov-21-G and with Tov112D was “inactive” throughout. Besides, the outcome in experiment [2] was inactive. For the same compound, the Potency was 14.8 µM (active) and 20.6 µM (active) in experiment [3]; 10.5 µM (active) and 23.1 µM (active) in experiment [4].

Consider `CC(C)[C@@H](C)/C=C/[C@@H](C)[C@H]1CC[C@H]2C3=CC=C4C[C@@H](O)CC[C@]4(C)C3=CC[C@]12C`, for which the Potency result in experiment [1], in [5], in [9], in [6], in [7] and in experiment [8] was “inactive” throughout. In addition, the Potency entry in the experiment with C33A, in the experiment on CAOV3, in the experiment on CASKI, in the experiment with Es-2, in the experiment on HeLa and in the experiment with Hek293T was “inactive” in each case. The Potency entry in the experiment with JEG-3, with OV90, in the experiment on Tov-21-G and with Tov112D was “inactive” throughout. The result in [2] was inactive.

Consider `CNc1ccc([N+](=O)[O-])cc1-n1cnc(-c2ccc(C(F)(F)F)cc2)c1`, for which the Potency entry in [1], in [5], in experiment [9], in [6], in experiment [7] and in [8] was “inactive” throughout. Moreover, the Potency entry (in [10]; in the experiment on C33A; in the experiment with CAOV3; with CASKI; in the experiment on Es-2; in the experiment with HeLa) was “inactive” each time. Besides, the Potency entry with Hek293T, in the experiment on JEG-3, in the experiment on OV90, in the experiment on Tov-21-G and in the experiment with Tov112D was “inactive” each time. In experiment [2], the result was inactive.

For `CC1CCC2C(=CCC(O)C2(C)C)C1(C)Cc1c(O)cc(CO)c(C=O)c1O` (stereo not drawn), the Potency entry (in experiment [1]; in experiment [9]; in experiment [6]; in experiment [7]; in experiment [8]; in the experiment with C33A) was “inactive” each time. Also, the Potency entry in the experiment on CAOV3, with CASKI, in the experiment on Es-2, with HeLa, in the experiment on Hek293T and in the experiment with JEG-3 was “inactive” throughout. The Potency entry in the experiment with OV90, with Tov-21-G and with Tov112D was “inactive” in each case.

Turning to `Cc1ccc(CCCO)c(NCc2ccc3nc(NCCCN4CCOCC4)n(Cc4nc(C)ccc4O)c3c2)c1`, the Potency result (in experiment [1]; in [5]; in [9]; in experiment [6]; in experiment [8]; with C33A) was “inactive” each time. Also, the Potency entry in the experiment on CASKI, with Es-2, in the experiment with HeLa, in the experiment on Hek293T, in the experiment with JEG-3 and in the experiment with Tov-21-G was “inactive” in each case. In the experiment on Tov112D, the Potency entry was “inactive”. The outcome in [2] was inactive. For the same compound, the Potency in experiment [3] is 12.9 µM (active); in experiment [4], 11.5 µM (active).
